Hits are enriched below; roughly 5.4% of the tested compounds scored in any of these assays.
A3G deaminase: APOBEC3G DNA deaminase inhibitors, primary screen, biochemical, fluorescence, single-stranded DNA substrate, uHTS; DNA dC->dU-editing enzyme APOBEC-3G (Homo sapiens), Q9HC16; recombinant A3G, ssDNA deamination FAM/TAMRA fluorescence; inhibition, % at 20 µM; 330,000 tested, 0.28% active; AID 493012, 2011;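 active = inhibition of at least 40% at 20 µM, with no more than 30% in the related APOBEC3A deaminase screen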;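 note: plate controls were DMSO wells with A3G for no effect and wells lacking A3G enzyme for full effect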
Target sequence (Q9HC16 whole entry, looked up): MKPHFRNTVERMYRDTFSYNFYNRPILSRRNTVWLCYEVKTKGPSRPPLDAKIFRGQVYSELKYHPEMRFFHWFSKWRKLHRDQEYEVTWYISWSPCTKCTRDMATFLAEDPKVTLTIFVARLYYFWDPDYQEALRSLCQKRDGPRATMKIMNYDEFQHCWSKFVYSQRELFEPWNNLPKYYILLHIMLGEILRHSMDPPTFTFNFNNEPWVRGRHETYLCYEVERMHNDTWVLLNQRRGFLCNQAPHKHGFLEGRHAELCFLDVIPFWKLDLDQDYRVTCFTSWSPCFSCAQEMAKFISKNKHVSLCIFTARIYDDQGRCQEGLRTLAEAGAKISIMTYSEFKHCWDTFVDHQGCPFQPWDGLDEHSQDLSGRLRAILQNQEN
PHOSPHO1 block: PubChem AID 1565 | Phosphoethanolamine/phosphocholine phosphatase (Homo sapiens), Q8TCT1 | recombinant PHOSPHO1, absorbance phosphatase assay | inhibition, % at 13.3 µM | 290,000 tested, 1.1% active; in the data active = inhibition above about 60%
ALR inh: inhibitors of human ALR sulfhydryl oxidase, primary screen, biochemical, H2O2 detection, HRP-luminol luminescence, single point; FAD-linked sulfhydryl oxidase ALR (Homo sapiens), P55789; 290,000 tested, 3.8% active; purified ALR, DTT oxidation; inhibition, % (no concentration beside the values);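 active = mean replicate inhibition above about 79%, with every replicate also reaching it, limit read from the data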
Target sequence (P55789 whole entry, looked up): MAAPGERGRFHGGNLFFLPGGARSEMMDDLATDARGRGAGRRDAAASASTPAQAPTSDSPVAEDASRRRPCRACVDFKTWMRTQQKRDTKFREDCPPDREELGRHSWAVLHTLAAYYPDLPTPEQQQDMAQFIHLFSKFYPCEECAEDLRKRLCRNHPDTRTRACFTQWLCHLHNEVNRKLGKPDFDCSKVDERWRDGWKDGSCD
aDG glyco up: activators of alpha-DG glycosylation, primary screen, uHTS, Pro5-aDG cells, AlphaScreen; alpha-DG glycosylation AlphaScreen (IIH6); 0% Pro5, 100% B10-LARGE cell signal; activation, % at 10 µM; 360,000 tested, 0.22% active; AID 624168, 2012;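 active = activation of at least 8% versus controls, or a plate z-score of at least 8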;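 note: Pro5 are CHO cells carrying HIG-tagged alpha-DG that lacks glycosylation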
rCAG RNA binder: binders of r(CAG) RNA repeats, primary screen, biochemical, fluorescence | r(CAG) RNA repeat, TO-PRO-1 dye displacement fluorescence | inhibition, % at 3 µM | 370,000 tested, 1.3% active;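 active = inhibition above the plate cutoff, the mean of all test compounds on that plate plus 3 SD, cut at about 35% in these data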;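 note: 0% = DMSO alone and 100% = 100 µM mitoxantrone as full dye displacement; higher means more dye released from RNA so lower well fluorescence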
APOBEC3A inh: APOBEC3A ssDNA deaminase inhibitors, primary screen, selectivity assay for APOBEC3G inhibitor project, biochemical, FAM/TAMRA oligo cleavage fluorescence; DNA dC->dU-editing enzyme APOBEC-3A (Homo sapiens), P31941; recombinant A3A, FAM/TAMRA ssDNA deamination fluorescence; inhibition, % at 20 µM; 330,000 tested, 0.41% active; AID 493011, 2011;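 active = at least 40% inhibition at 20 µM here, with at most 30% in a related deaminase screen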;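 note: plate controls were A3A with DMSO for no effect and wells lacking A3A enzyme for full effect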
An asterisk follows results filed as active.

Screening Cc1ccc(N/N=C(\C#N)C(=N)N2CCCCC2)cc1 returned A3G deaminase 3.6, PHOSPHO1 block 16.0, ALR inh 98.8*, aDG glyco up -0.1, rCAG RNA binder -4.2 and APOBEC3A inh -2.7.
Cc1cc(C(=O)CSc2nnc(Cc3ccccc3)o2)c(C)n1Cc1ccc2c(c1)OCO2 was read as A3G deaminase -0.3, PHOSPHO1 block 9.7, ALR inh 1.3, aDG glyco up -0.1, rCAG RNA binder 0.5 and APOBEC3A inh -3.5.
O=C(C1CCCCC1)N1CCN=C1SCc1cccnc1 was read as A3G deaminase -6.0, PHOSPHO1 block 0.7, ALR inh 99.9*, aDG glyco up -0.3, rCAG RNA binder -2.4 and APOBEC3A inh -28.2.
`COc1ccc(Cl)cc1NCCC(O)c1ccc(F)cc1` (configuration not stated) gave A3G deaminase -9.5, PHOSPHO1 block 6.5, ALR inh 99.4*, aDG glyco up 0.0, rCAG RNA binder -5.3 and APOBEC3A inh -5.4.
Cc1cc(C)n(CCc2nc(-c3ccco3)cs2)n1 was read as A3G deaminase 4.4, PHOSPHO1 block 40.6, ALR inh 98.5*, aDG glyco up 0.0, rCAG RNA binder 10.6 and APOBEC3A inh 16.2.
CCc1ccc2[nH]c(=O)c(C3C(C#N)=C(N)Oc4c3ccc3cccnc43)cc2c1 (configuration not stated) was read as A3G deaminase -5.0, PHOSPHO1 block 88.9*, ALR inh -9.2, aDG glyco up -0.2, rCAG RNA binder 18.2 and APOBEC3A inh 1.4.
For COc1ccccc1NS(=O)(=O)c1cccc(C(=O)N/N=C2\CC(=O)CC(C)(C)C2)c1 the results were A3G deaminase -2.2, PHOSPHO1 block 3.0, ALR inh 92.5*, aDG glyco up -0.2, rCAG RNA binder 11.4 and APOBEC3A inh -3.2.
Screening COCCCN1C(=O)[C@H](CC(=O)NCc2ccc(C)o2)[C@]2(C(=O)OC)CCCCC=C12 returned rCAG RNA binder 3.8.
Cc1nnc(SCC(=O)Nc2cccc(S(=O)(=O)N3CCCC3)c2)n1C1CC1 was read as aDG glyco up 0.0 and rCAG RNA binder 6.0.
`COC(=O)CSc1nc2ccccc2o1` gave A3G deaminase 5.9, PHOSPHO1 block 25.7, ALR inh -8.7, aDG glyco up 0.1, rCAG RNA binder -2.6 and APOBEC3A inh 3.6.
CCc1ccc(-c2nc(CS(=O)CC(=O)NCCCN3CCOCC3)c(C)o2)cc1 (configuration not stated) was read as A3G deaminase -0.8, PHOSPHO1 block 22.6, ALR inh 99.5*, aDG glyco up 0.0, rCAG RNA binder 1.4 and APOBEC3A inh -0.5.
`CC1CCN(CC(=O)Nc2nc(-c3ccccc3)cs2)CC1` gave A3G deaminase -1.6, ALR inh -5.2, aDG glyco up 0.3, rCAG RNA binder 1.1 and APOBEC3A inh 3.1.
Screening O=C(NC1CCCC1)c1cc2nc(-c3ccco3)cc(C(F)(F)F)n2n1 returned A3G deaminase -13.7, PHOSPHO1 block 4.0, ALR inh 88.5*, aDG glyco up 0.1, rCAG RNA binder -4.8 and APOBEC3A inh -4.3.
`COc1cc(-c2nc3ccccn3c2/N=C/c2cc(OC)c(O)cc2Cl)ccc1O` gave A3G deaminase -1.6, PHOSPHO1 block -24.8, ALR inh 94.3*, aDG glyco up -0.2, rCAG RNA binder 0.1 and APOBEC3A inh 4.9.
CCOC(=O)NC(=O)/C(C#N)=N/Nc1ccc(F)cc1 was read as A3G deaminase 0.6, PHOSPHO1 block 34.9, ALR inh 26.6, aDG glyco up -0.1, rCAG RNA binder 2.6 and APOBEC3A inh 4.3.
C=CCn1c(Cc2cccs2)nnc1SCC(=O)c1cccc(Br)c1 was read as A3G deaminase -5.0, PHOSPHO1 block 67.5*, aDG glyco up 0.1, rCAG RNA binder 5.0 and APOBEC3A inh -1.1.
For CC(C)(C)NC(=S)Nc1ccc(Nc2ccccc2)cc1 the results were A3G deaminase 4.7, PHOSPHO1 block 24.4, ALR inh 99.2*, aDG glyco up 2.2, rCAG RNA binder 5.5 and APOBEC3A inh -0.2.
`CCSC1=NSC2=NC(=O)/C(=C\c3coc4ccccc4c3=O)C(=N)N12` gave PHOSPHO1 block -1.8, ALR inh 98.3*, aDG glyco up 0.1 and rCAG RNA binder -7.9.
CCCCNS(=O)(=O)CC1NCc2cc(OC)ccc21 (configuration not stated) was read as rCAG RNA binder 5.8.
For CC(C)N1CCc2c(sc(NC(=O)c3ccc(S(=O)(=O)N4CCOCC4)cc3)c2C#N)C1 the results were A3G deaminase -56.9, PHOSPHO1 block 33.6, ALR inh 2.7, aDG glyco up 0.6 and APOBEC3A inh -23.5.
Screening CCOC(=O)N[C@@H](Cc1cccnc1)C(=O)N1CCC[C@H]1C(=O)NC1CCCC1 returned rCAG RNA binder -0.9.
`N#C/C(=N\Nc1ccc(Cl)cc1)C(=N)N1CCCCCC1` gave A3G deaminase -0.7, PHOSPHO1 block 23.3, aDG glyco up -0.2, rCAG RNA binder 4.0 and APOBEC3A inh -0.1.
COc1cccc(-c2nc(CS(=O)(=O)CC(=O)NCCCc3ccccc3)c(C)o2)c1 was read as A3G deaminase 15.3, PHOSPHO1 block -4.1, ALR inh -3.6, aDG glyco up -0.2, rCAG RNA binder -0.2 and APOBEC3A inh 0.4.
Screening CC(=O)CSc1cc(-c2ccccc2)nc2ncnn12 returned A3G deaminase -5.8, PHOSPHO1 block 17.1, ALR inh 97.8*, aDG glyco up -0.1, rCAG RNA binder -4.7 and APOBEC3A inh -5.2.
`COc1ccccc1CNC(=O)C[C@H]1CC[C@H]2[C@@H](COc3ccc(NC(=O)Nc4ccccc4)cc3C(=O)N2C)O1` gave rCAG RNA binder 5.4.
Screening Cc1noc(C)c1C(=O)Nc1c(F)cc(F)cc1Br returned A3G deaminase -1.9, PHOSPHO1 block 17.4, ALR inh -3.3, aDG glyco up 0.2, rCAG RNA binder -2.7 and APOBEC3A inh -0.5.
Screening O=S(=O)(c1cccc(-c2nnc(SCc3nc4ccccc4s3)o2)c1)N1CCOCC1 returned A3G deaminase -3.0, PHOSPHO1 block 29.8, ALR inh 97.6*, aDG glyco up 0.2, rCAG RNA binder -2.1 and APOBEC3A inh -1.1.
For CCOC(=O)Cc1ccc(Nc2nc3cc(-c4ccccc4C)sc3c(=O)n2C)cc1 the results were aDG glyco up -0.3 and rCAG RNA binder 8.1.
For CCCCNC(=S)N/N=C/c1cccc(OCC)c1O the results were A3G deaminase -1.1, PHOSPHO1 block -7.6, ALR inh -2.7, aDG glyco up 0.3, rCAG RNA binder -4.1 and APOBEC3A inh -1.3.
